32 compounds from PubChem BioAssay (EPA / NIEHS) can be followed below.

Records with an inconclusive call do not appear. Active and inactive are the calls of the source. Rule for the calls: active = hit-call score of the fitted dose curve at least 0.9, where 1 is the maximum; inconclusive = response in the unintended direction; inactive = score below 0.9.

Sequence of Cytochrome P450 3A4 (Homo sapiens) (P08684 whole entry, looked up): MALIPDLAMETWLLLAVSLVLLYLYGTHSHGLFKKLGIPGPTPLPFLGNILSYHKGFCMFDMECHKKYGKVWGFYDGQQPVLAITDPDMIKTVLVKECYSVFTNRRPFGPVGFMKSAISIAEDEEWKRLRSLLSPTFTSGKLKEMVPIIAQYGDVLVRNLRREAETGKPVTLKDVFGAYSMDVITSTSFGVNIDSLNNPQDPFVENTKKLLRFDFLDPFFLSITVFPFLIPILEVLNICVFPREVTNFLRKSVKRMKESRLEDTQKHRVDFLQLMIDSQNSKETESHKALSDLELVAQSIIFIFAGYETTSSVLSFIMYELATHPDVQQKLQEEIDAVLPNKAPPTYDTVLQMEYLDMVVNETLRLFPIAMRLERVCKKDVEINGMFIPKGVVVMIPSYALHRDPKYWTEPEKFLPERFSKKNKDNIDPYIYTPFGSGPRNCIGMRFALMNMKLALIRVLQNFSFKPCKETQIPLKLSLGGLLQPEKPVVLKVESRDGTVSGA

Read-out in this assay: Cytochrome P450 3A4 (Homo sapiens) (UniProt P08684)
As to the kind of experiment: CLD_CYP3A4_24hr: CellzDirect (CLD) Gene Expression Assay for xenobiotic metabolism (CYP3A4) at 24 hours (AID 2283689). As to the method: CLD_24hr is a cell-based, multiplexed-readout assay that uses hepatocyte, a human liver primary cell, with measurements taken at 24 hours after chemical dosing in a 96-well plate.CLD_CYP3A4_24hr is one of 16 assay component(s) measured or calculated from the CLD_24hr assay. It is designed to make measurements of mRNA induction, a form of inducible reporter, as detected with chemiluminescence signals by Quantitative Nuclease Protection Assay (qNPA) technology.Data from the assay component CLD_CYP3A4_24hr was analyzed at the endpoint, CLD_CYP3A4_24hr, in the positive analysis fitting direction relative to DMSO as the negative control and baseline of activity. Using a type of inducible reporter, gain-of-signal activity can be used to understand changes in the reporter gene as they relate to the gene CYP3A4. Furthermore, this assay endpoint can be referred to as a primary readout. To generalize the intended target to other relatable targets, this assay endpoint is annotated to the cyp intended target family, where subfamily is xenobiotic metabolism.
Human hepatocyte cultures were treated daily for two consecutive days with fresh dosing solutions containing appropriate concentrations of the 320 ToxCast chemicals (chemical identities were blinded to CellzDirect and other ToxCast collaborators), vehicle control (0.2% DMSO), and positive control inducers as summarized in Table 1. Due to the large number of treatment groups and chemicals examined, the ToxCast chemicals were divided into two groups (spanning two independent cultures of hepatocytes from separate donor preparations (Hu778: ToxCast plates 1 and 2; Hu776: ToxCast plates 3 and 4). Each preparation of human hepatocyte cultures was treated with respective vehicle control, medium only control, set of six positive controls/reference chemicals for the five hepatic receptor pathways, and a subset of eight of the ToxCast chemicals (indoxacarb, pyrithiobac-sodium, norflurazon, cyhalofop-butyl, methomyl, thiram, acetochlor, and propiconazole). These replicate data, coupled with internal replicates designed within the blinded ToxCast chemical library, provided additional data to evaluate interindividual differences between hepatocyte preparations and their potential impact on chemical profiles.Cell morphology and integrity were evaluated using phase-contrast microscopy as an indicator of hepatocyte cell health (Tyson & Green, 1987). Cultures for each treatment group (i.e., media, vehicle [0.2% DMSO], positive control inducers [multiple concentrations], and the ToxCast chemicals [multiple concentrations]) were observed and cell morphology was assessed relative to vehicle control cultures at each harvest time point (0, 6, 24, or 48 h). […] Images were evaluated at the conclusion of the study to assess changes in cell integrity and account for the effects of chemical exposure on uncharacteristic changes in concentration-dependent gene expression profiles. The results from these determinations of apparent cytotoxicity were annotated (yes/no) alongside the corresponding qNPA data for reference.At the conclusion of each treatment period, hepatocyte cultures (96-well) were washed with 1 volume of HBSS, lysed by addition of 25 ul ArrayPlate lysis buffer (HTG, Tucson, AZ), and 70 ul/well of Denaturation Oil, denatured by incubation at 95C for 10 min, and frozen at approximately -70C until analysis by nuclease protection assay (qNPA) (Roberts et al., 2007). For qNPA analysis, cell lysates were thawed at 50C for approximately 30 min, qNPA probes were added, and samples were incubated at 95C for 10 min to begin the detection process by denaturing the target RNA, dissociating the duplexes and secondary structure hybridization. At the conclusion of the hybridization period, S1 nuclease reagent was added to each sample to digest all nonprotected nucleotides at 50C for 60-90 min. […]
For orientation: AC50 means the midpoint of the concentration-response curve, whichever way the signal moves. With `COC(=O)CSc1cc(N=c2sc(=O)n3n2CCCC3)c(F)cc1Cl`, the AC50 was 1.9 µM (active).

Regarding `O=C(O)C1(C(=O)Nc2ccc(Cl)cc2Cl)CC1`, the compound was called inactive.

`CCOC(=O)COc1cc(-n2ncc(C(F)(F)F)c(C)c2=O)c(F)cc1Cl`: the AC50 is 20 µM (active).

Consider `N#CSCSc1nc2ccccc2s1`, for which the compound was classed as inactive.

Take `CCCCOC(=O)C(C)Oc1ccc(Oc2ccc(C(F)(F)F)cn2)cc1` (configuration not stated): the outcome was inactive.

Regarding `COC(=O)c1c(Cl)nn(C)c1S(=O)(=O)NC(=O)Nc1nc(OC)cc(OC)n1`, the AC50 was 4.62 µM (active).

`COC(=O)c1ccc(CNS(C)(=O)=O)cc1S(=O)(=O)NC(=O)Nc1nc(OC)cc(OC)n1`: the compound was classed as inactive.

On to `OB(O)O`, for which the compound was called inactive.

Regarding `S=C([S-])NCCNC(=S)[S-].[Mn+2]`, the compound was called inactive.

On to `COC(=O)c1ccccc1C(=O)O`, for which the result was inactive.

Take `C#CCOC(=O)[C@@H](C)Oc1ccc(Oc2ncc(Cl)cc2F)cc1`: the compound was classed as inactive.

For the compound `CC(C)(c1ccc(O)cc1)c1ccc(O)cc1`, the outcome was inactive.

For `COc1c(Cl)ccc(Cl)c1C(=O)O`, the outcome was inactive.

`CCCCCCC(C)OC(=O)COc1nc(F)c(Cl)c(N)c1Cl` (configuration not stated): the call was inactive.

Take `CCN(Cc1c(F)cccc1Cl)c1c([N+](=O)[O-])cc(C(F)(F)F)cc1[N+](=O)[O-]`: the AC50 is 1.45 µM (active).

`S=C(S)NCCNC(=S)S.[Mn+2].[S-]C([S-])=NCCN=C([S-])[S-].[Zn+2]`: the compound was called inactive.

On to `CCCCOC(=O)[C@@H](C)Oc1ccc(Oc2ccc(C(F)(F)F)cn2)cc1`, for which the outcome was inactive.

With `CCCCC(CC)CN1C(=O)C2C3C=CC(C3)C2C1=O` (configuration not stated), the half-maximal activity concentration (AC50) was 20 µM (active).

As for `CCCOC(=O)NCCCN(C)C`, the call was inactive.

In the case of `COC(=O)c1cccc(C)c1S(=O)(=O)NC(=O)Nc1nc(OCC(F)(F)F)nc(N(C)C)n1`, the AC50 was 20 µM (active).

Take `CSC(=O)c1cccc2nnsc12`: the compound was called inactive.

For the compound `c1ccc(Nc2ccccc2)cc1`, the compound was called inactive.

In the case of `CCCN(CCC)C(=O)SCC`, the compound was called inactive.

Consider `CCCN(CCC)c1c([N+](=O)[O-])cc(C(F)(F)F)c(N)c1[N+](=O)[O-]`, for which the AC50 was 8.44 µM (active).

For `CCCCCOC(=O)COc1cc(N2C(=O)C3=C(CCCC3)C2=O)c(F)cc1Cl`, the concentration at half-maximal activity (AC50) was 4.01 µM (active).

With `O=C(Nc1ccc([N+](=O)[O-])cc1Cl)c1cc(Cl)ccc1O`, the outcome was inactive.

As to `CCOC(=O)C(C)Oc1ccc(Oc2cnc3cc(Cl)ccc3n2)cc1` (configuration not stated), the compound was classed as inactive.

For the compound `Cc1nn(C)c(Oc2ccccc2)c1C=NOCc1ccc(C(=O)OC(C)(C)C)cc1`, the compound was classed as inactive.

As to `CCOC(=O)C(C)Oc1ccc(Oc2nc3ccc(Cl)cc3o2)cc1` (configuration not stated), the outcome was inactive.

Take `COc1nc(C)nc(NC(=O)NS(=O)(=O)c2ccccc2OCCCl)n1`: the half-maximal activity concentration (AC50) was 6.77 µM (active).

As to `CC1(C)C(C=C(Cl)Cl)C1C(=O)OCc1cccc(Oc2ccccc2)c1` (configuration not stated), the outcome was inactive.

In the case of `CC(C)(C)[C@@H](O)[C@@H](Cc1ccc(Cl)cc1)n1cncn1`, the AC50 is 2.66 µM (active).
